Where a name gives a salt, the structure may show the parent alone. ± gives the standard deviation of the averaged measurements.
Key:
[1] = test system: Saccharomyces cerevisiae BY4741 SeMeCo community; assay: mean cell size (pixel area) (pixels); higher = larger cells; details: 10 µM; 24 h; SM minimal medium
How it was run: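 A fluorescent Saccharomyces cerevisiae BY4741 community carrying four plasmids was used, with each plasmid complementing one auxotrophy and bearing a fluorescent marker. An overnight preculture at OD600 = 1.0 was diluted to OD600 = 0.3, and 70 µl went into 384-well plates acoustically predosed with drug (final 10 µM) in SM medium for 24 h. After paraformaldehyde fixation, cells were imaged by automated confocal microscopy and analysed in Harmony, giving the mean cell pixel area per well. Each value is the average of 3 replicates. Same SeMeCo high-content imaging drug screen: Selleck FDA-approved drugs at 10 µM, 24 h in SM medium, 384-well plates, 3 replicates.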

[2] = test system: Saccharomyces cerevisiae BY4741 SeMeCo community; assay: z-score of prototroph abundance vs DMSO median; higher = larger share of this subpopulation than in DMSO controls; details: 10 µM; 24 h; SM minimal medium; subpopulation (auxotrophy): Prototroph
How it was run: (§1)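 Scoring was based on each subpopulation's abundance, expressed as a z-score against the vehicle-well median. A Saccharomyces cerevisiae BY4741 community with four plasmids, each restoring one auxotrophy and encoding a distinct fluorescent protein, was pre-grown overnight to OD600 1.0, diluted to 0.3, and added at 70 µl to 384-well plates acoustically predosed with library drugs (10 µM final). It then grew 24 h in minimal SM medium before paraformaldehyde fixation and automated confocal microscopy, with single-auxotroph fluorescent strains setting thresholds and autofluorescence correction.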

[3] = test system: Saccharomyces cerevisiae BY4741 SeMeCo community; assay: z-score of subpopulation abundance vs DMSO median, subpopulation auxotrophic for M; higher = larger share of this subpopulation than in DMSO controls; details: 10 µM; 24 h; SM minimal medium; subpopulation (auxotrophy): M
How it was run: as §1

[4] = test system: Saccharomyces cerevisiae BY4741 SeMeCo community; assay: z-score of subpopulation abundance vs DMSO median, subpopulation auxotrophic for U; higher = larger share of this subpopulation than in DMSO controls; details: 10 µM; 24 h; SM minimal medium; subpopulation (auxotrophy): U
How it was run: as §1

[5] = test system: Saccharomyces cerevisiae BY4741 SeMeCo community; assay: z-score of subpopulation abundance vs DMSO median, subpopulation auxotrophic for LU; higher = larger share of this subpopulation than in DMSO controls; details: 10 µM; 24 h; SM minimal medium; subpopulation (auxotrophy): LU
How it was run: as §1

[6] = test system: Saccharomyces cerevisiae BY4741 SeMeCo community; assay: z-score of subpopulation abundance vs DMSO median, subpopulation auxotrophic for LM; higher = larger share of this subpopulation than in DMSO controls; details: 10 µM; 24 h; SM minimal medium; subpopulation (auxotrophy): LM
How it was run: as §1

[7] = test system: Saccharomyces cerevisiae BY4741 SeMeCo community; assay: z-score of subpopulation abundance vs DMSO median, subpopulation auxotrophic for HM; higher = larger share of this subpopulation than in DMSO controls; details: 10 µM; 24 h; SM minimal medium; subpopulation (auxotrophy): HM
How it was run: as §1

[8] = test system: Saccharomyces cerevisiae BY4741 SeMeCo community; assay: z-score of subpopulation abundance vs DMSO median, subpopulation auxotrophic for HU; higher = larger share of this subpopulation than in DMSO controls; details: 10 µM; 24 h; SM minimal medium; subpopulation (auxotrophy): HU
How it was run: as §1

[9] = test system: Saccharomyces cerevisiae BY4741 SeMeCo community; assay: z-score of subpopulation abundance vs DMSO median, subpopulation auxotrophic for UM; higher = larger share of this subpopulation than in DMSO controls; details: 10 µM; 24 h; SM minimal medium; subpopulation (auxotrophy): UM
How it was run: as §1

[10] = test system: Saccharomyces cerevisiae BY4741 SeMeCo community; assay: z-score of subpopulation abundance vs DMSO median, subpopulation auxotrophic for HL; higher = larger share of this subpopulation than in DMSO controls; details: 10 µM; 24 h; SM minimal medium; subpopulation (auxotrophy): HL
How it was run: as §1

[11] = test system: Saccharomyces cerevisiae BY4741 SeMeCo community; assay: z-score of subpopulation abundance vs DMSO median, subpopulation auxotrophic for HLU; higher = larger share of this subpopulation than in DMSO controls; details: 10 µM; 24 h; SM minimal medium; subpopulation (auxotrophy): HLU
How it was run: as §1

[12] = test system: Saccharomyces cerevisiae BY4741 SeMeCo community; assay: z-score of subpopulation abundance vs DMSO median, subpopulation auxotrophic for HLM; higher = larger share of this subpopulation than in DMSO controls; details: 10 µM; 24 h; SM minimal medium; subpopulation (auxotrophy): HLM
How it was run: as §1

[13] = test system: Saccharomyces cerevisiae BY4741 SeMeCo community; assay: z-score of subpopulation abundance vs DMSO median, subpopulation auxotrophic for HUM; higher = larger share of this subpopulation than in DMSO controls; details: 10 µM; 24 h; SM minimal medium; subpopulation (auxotrophy): HUM
How it was run: as §1

[14] = test system: Saccharomyces cerevisiae BY4741 SeMeCo community; assay: z-score of subpopulation abundance vs DMSO median, subpopulation auxotrophic for LUM; higher = larger share of this subpopulation than in DMSO controls; details: 10 µM; 24 h; SM minimal medium; subpopulation (auxotrophy): LUM
How it was run: as §1

[15] = test system: Saccharomyces cerevisiae BY4741 SeMeCo community; assay: z-score of subpopulation abundance vs DMSO median, subpopulation auxotrophic for HLUM; higher = larger share of this subpopulation than in DMSO controls; details: 10 µM; 24 h; SM minimal medium; subpopulation (auxotrophy): HLUM
How it was run: as §1

[16] = test system: Saccharomyces cerevisiae BY4741 SeMeCo community; assay: z-score of subpopulation abundance vs DMSO median, subpopulation auxotrophic for H; higher = larger share of this subpopulation than in DMSO controls; details: 10 µM; 24 h; SM minimal medium; subpopulation (auxotrophy): H
How it was run: as §1

SMILES	mean cell size [1]	z-score of prototroph abundance [2]	z-score of subpopulation abundance [3]	z-score of subpopulation abundance [4]	z-score of subpopulation abundance [5]	z-score of subpopulation abundance [6]	z-score of subpopulation abundance [7]	z-score of subpopulation abundance [8]	z-score of subpopulation abundance [9]	z-score of subpopulation abundance [10]	z-score of subpopulation abundance [11]	z-score of subpopulation abundance [12]	z-score of subpopulation abundance [13]	z-score of subpopulation abundance [14]	z-score of subpopulation abundance [15]	z-score of subpopulation abundance [16]
Cc1nc(C)c(Cl)c(O)c1Cl [Clopidol]	12.22 ± 0.083	0.11	-0.51	-0.09	0.07	-0.19	-0.62	-0.28	-0.13	0.28	-0.09	0.14	-0.08	-0.04	-0.36	
CCCNC(C)C(=O)Nc1ccccc1C (centres undefined) [Prilocaine hydrochloride]	12.28 ± 0.063	-0.24	-0.36	0.86	1.11	0.83		0.08	0.54	0.03	-0.01	-0.05	-0.27	0.73	0.58	-0.67
CC(=O)OCC(COC(C)=O)OC(C)=O [Triacetin]	12.4 ± 0.15	0.21	-0.16	0.01	-0.81	0.2	0.03	0.55	-0.42	-0.02	-1.12	-0.57	0.7	0.32		0.22
CO/N=C(\C(=O)N[C@@H]1C(=O)N2C(C(=O)O)=C(COC(N)=O)CS[C@H]12)c1ccco1 [Cefuroxime sodium]	12.47 ± 0.073	0.23	0.78	0.58	-1.06	-0.79	-0.58	-0.93	0.13	-0.76	-1.34	-1.17		-0.31	-0.98	
O=C(c1ccccc1)c1ccc2n1CCC2C(=O)O (centres undefined) [Ketorolac]	12.6 ± 0.32	0.73	0	-0.78	-0.64	0.62	-0.76	-1.29	-1.16	0.33	-0.97		-0.93	-0.52	-0.11	-0.3
CO[C@H]1O[C@@H]2O[C@@]3(C)CC[C@H]4[C@H](C)CC[C@@H]([C@H]1C)[C@@]24OO3 [Artemether]	12.05 ± 0.027	1.17	-4.52	0.63	-0.14	-1.32	-2		-0.57	-0.28	-0.85	-0.27	-0.53	-0.58	0.11	2.67
COc1ccc(C(Cl)=C(c2ccc(OC)cc2)c2ccc(OC)cc2)cc1 [Chlorotrianisene]	12.6 ± 0.13	-0.67	1.26	0.17	0.41		1.06	0.01	0.15	0.2	1.95	3.27	0.82		1.18	
Cc1cc(-n2c(=O)[nH]c(=O)n(C)c2=O)ccc1Oc1ccc(SC(F)(F)F)cc1 [Toltrazuril]	12.53 ± 0.12		-0.11		-0.65	-0.18	0.1			0.24	0	-0.31	-0.45	-0.13	0.28	0.2
COc1cc(NS(=O)(=O)c2ccc(N)cc2)nc(OC)n1 [SulfadiMethoxine sodium]	12.4 ± 0.15	0.53	0.96	-0.68	-0.82	-0.45		0.29	-0.12		-0.72	0	-0.22	-0.37	-0.21	-0.13
CC(C)Cc1ccc(C(C)C(=O)O)cc1 (centres undefined) [Ibuprofen Lysine]	13 ± 0.042	3.98	-0.7	-3.65	-4.01	-0.77	-1.04	-2.64	-4.66		-1.49	-0.36	-3.01	-2.47		-0.2
NC(=O)C(c1ccccc1)(c1ccccc1)[C@@H]1CCN(CCc2ccc3c(c2)CCO3)C1 [Darifenacin HBr]	12.4 ± 0.39	0.34	0.85		-0.1	-0.2	-0.73	-0.14	0.53	-0.56	-0.45	-0.63	0.05	-0.55	-0.5	-1.43
COc1ccc2cc3[n+](cc2c1OC)CCc1cc2c(cc1-3)OCO2 [Berberine chloride]	12.5 ± 0.26	-0.22	0.33	-0.13	-0.32	0.14	-0.15		-0.09	0.31	0.27	-0.32		-0.34	-0.12	0.04
CO[C@@H]1[C@H](OC(=O)/C=C/C=C/C=C/C=C/C(=O)O)CC[C@]2(CO2)[C@H]1[C@@]1(C)O[C@@H]1CC=C(C)C [Fumagillin]		-1.67	-0.12	0.58	1.51	2.31	1.85	1.17		1.92	2.31	1.1	0.96		1.71	1.11
CC1(C)S[C@@H]2[C@H](NC(=O)COc3ccccc3)C(=O)N2[C@H]1C(=O)O [Penicillin V potassium salt]	11.8 ± 0.2	0.29	0.91		-0.1	0.22	0.44	0.49	0.57	-0.72	-0.94	-0.74	-0.23	-0.32	-1.08	-1.14
CC(C)(C)C(=O)C(Oc1ccc(Cl)cc1)n1ccnc1 (centres undefined) [Climbazole]	11.3 ± 0.047	-9.09	7.09	-1.3	-2.81	0.49		4.67	24.4	2.46	1.28	12.1	9.71	5.42	8.88	2.84

Source: the supplement of paper PMC8975748
